Laboratory results from the supplement of paper PMC5499739.
Over roughly 16,000 sequences, “Z-score” has its median near -0.37; the highest 2% begin near 3.1. The sample as a whole holds a higher share of the highest values than the screen did.

The sequences below were run on RBM10 RRM1-ZnF-RRM2 (GST-tagged construct) (assay: RNAcompete 7-mer binding Z-score; higher = stronger binding preference).
Procedure: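 RNAcompete: 20 pmol GST-tagged RBM10 RNA-binding constructs were incubated with a designed RNA pool of about 241,000 sequences up to 41 nt (1.5 nmol) on glutathione beads for 30 min at 4 °C and washed. Bound RNAs were identified by microarray hybridisation. Each RNA 7-mer is scored by a one-sided Z-score of its enrichment, computed over probes that contain the 7-mer within longer pool sequences.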

Sequence	RNAcompete 7-mer binding Z-score
GGUGGUG	3.25
UUCCCUG	-0.737
UCGGUUG	0.286
CAUGGGG	2.51
ACGCAAC	-0.479
AAGAAGU	0.818
GAAGGCG	2.66
AUGGAGA	2.59
CCGCAUA	-0.817
GUUGCAU	-0.227
UGGGUUG	2.56
CCUUUCC	-0.887
CGAAGGA	1.62
UGGAAAG	2.78
GGGAAAA	3.43
UUGGGUC	1.03
AGAGGUG	2.05
GCUCUCA	-0.526
GGGGAAU	3.13
UUAGGCC	-0.471
CGGAAGA	0.862
GGGGGUU	3.29
GGUUGGU	1.94

Sequence	RNAcompete 7-mer binding Z-score
GUCGUCC	-0.377
UCUGGUC	-0.522
GGAGUCA	1.05
GUGGUGC	1.68
UGGGGUC	2.62
CAUUCUA	-0.821
GGGUGAG	4.12
GGGCCCA	-0.151
CAUGGAA	1.36
UGCCACU	-0.741
GAACAGG	3.18
GAAGGUU	2.96
AAUGGGU	4.1
GGGAAAG	4.49
UAAGGUG	2.07
UCGUGCG	-0.027
CAGUGGG	2.93
AGGGACU	1.09
CUGACGG	0.243
CUUGGUC	-0.821
CCGUCGC	-0.752
UCAUACA	-0.464
UUAGGGU	3.02

Sequence	RNAcompete 7-mer binding Z-score
CAUUUGC	-1.04
AUUCUCC	-0.679
CGGGGUU	2.23
CGAUCUG	-0.795
ACAGGGC	2.36
GCGGUAU	0.574
GCAGGAA	2.07
UCAUUAU	-0.621
UAUGGGG	3.19
AAUUCAC	-0.643
GGAAUGU	1.58
AUGGAAC	2.02
AAUAUAC	-0.26
ACAGUUC	-0.672
AAGGGCG	3.12
CGACGGG	2.14
GGAUUGC	0.88
UAGAGGU	1.68
CGAACGG	1.41
AUGGAAA	2.62
GCAGCCC	-0.497
ACCGUAG	-0.147
ACGGUGG	2.73

Sequence	RNAcompete 7-mer binding Z-score
CUAACGA	-0.566
UGUGGUA	0.833
GAAGGGC	3.32
CUUGGGG	1.13
GCGGUGU	0.96
GAGGGGA	3.29
AGUAAGA	0.541
UCGGCUA	-0.537
AAAGGUG	3.5
GGUGGCA	2.34
AUAGGGU	4.33
CGGCGGG	1.97
AUAAGUU	-0.249
ACGGGUC	1.42
UGUGGUG	1.57
UGGGGGU	3.25
UCAAUGC	-0.533
UUCCGUC	-0.726
GCUCGCA	-0.373
GCGGGGG	3.51
GAUGGUG	2.77
GCUGCGG	1.05
ACCCUCA	-0.846

Sequence	RNAcompete 7-mer binding Z-score
CAAUAGG	1.3
UGGGAGU	1.95
AUAAUGG	1.84
UCUCCCA	-0.697
UGGGAAA	2.49
GGGAACA	3.06
GCUUGUG	-0.479
AGGGAAU	3.2
GGCGGGA	3.23
UUGACGG	0.399
GAUAGGG	4.38
AGCAGGU	1.74
CGGGGUA	3.42
CGCUAAU	-0.628
GGGCGGA	3.09
GGUGAGG	4.3
GGGUUGG	4.05
GGUAGAG	3.68
CAGGGUC	1.42
UGGUACA	0.949
AUGAGGC	1.35
AGUCCAA	-0.464
CGGGUCC	0.723

Sequence	RNAcompete 7-mer binding Z-score
ACAGUAA	0.0677
AGACAGG	1.72
GAUGGAG	3.16
AGGGGAA	3.56
GAAAUCG	0.195
UGGUAGC	1.01
UAUGGAG	1.68
GUCGUCU	-0.417
UGGAUAA	1.07
AGGGGCG	2.07
AUUCCCC	-0.613
GGGUGGA	4.54
GCCAGCA	-0.205
GGUGGGA	3.75
CAGCGGG	2.5
GUUGCCU	-0.613
GGGAUAA	3.36
UCAACGC	-0.584
GCAGGGU	3.35
AGGUUGU	0.691
CAUGUGU	-0.151
GUAUGAA	0.355
UGGAGGC	2.16

Sequence	RNAcompete 7-mer binding Z-score
AGUCCUC	-0.708
CUAGGAG	0.534
AUAAGGU	1.74
UAGUCCA	-0.683
UGGGGAG	3.37
AUGGGUU	2.86
UAAGCCA	-0.712
GACAAGU	0.148
CGUAAUC	-0.511
GUGGAGU	2.86
CAUAACU	-0.592
CCGGGGU	1.71
GAGCGGU	1.51
GGGUGGG	4.11
AGUGGUA	1.92
GUGGGCA	3.48
AGAUGCU	-0.777
GGGUAUG	3.69
GAUACUG	-0.118
AUUCGAG	-0.114
GAUGAGU	1.01
AGAUAGG	2.87
GGUAUGG	4.03

Sequence	RNAcompete 7-mer binding Z-score
AUGGUGA	2.09
AUAAGCU	-0.391
AAAGGUC	1.46
ACUGCUA	-0.653
GAGCGGA	3.55
GUUGGGA	3.05
AGCGGGG	3.96
CCUAUAU	-0.799
CAUGGGU	2.58
CUAAGGA	0.286
ACUGCCC	-0.439
GUCAAUU	-0.602
GGUGGAG	3.9
GCCGGGG	1.4
UAUGGAA	1.22
GAAGGAU	3.32
CGCCGAA	-0.646
UAGAUGG	2.16
UCAAUGG	1.28
AAGCAGA	0.672
AUACACA	-0.187
GCCAUGU	-0.632
AGGUAGA	2.42
